CHX counter – Cycloheximide Counterscreen for Small Molecule Inhibitors of Shiga Toxin; cell reporter, cycloheximide protein synthesis inhibition counterscreen; max response, %; 12% of 300,000 active; AID 2314, 2010; in the data active = max response mostly above about 13%, no sharp cut-off; inactive = mostly below about 14%; note: read at 38.3 µM for the half of the compounds with a filed dose; 0% is about no effect
MARV entry inh – qHTS for inhibitors of binding or entry into cells for Marburg Virus; Marburg virus pseudotyped entry inhibition, cell reporter; Potency, µM (doses to about 37.8 µM), inactives show at the top dose activity change, negative = inhibition, hits mostly inhibitors; 1.8% of 300,000 active; AID 540276, 2011; calls by dose curve; tested in HEK293 cells; note: potency is the fitted concentration of half-maximal effect; % is set by controls: 0 for no effect and ±100 for the full control effect
Lassa entry inh – qHTS for Inhibitors of binding or entry into cells for Lassa Virus. Potency, µM (series often up to 37.9 µM), without a hit: top-dose activity change, negative = inhibition, actives largely listed as inhibitors. Lassa virus pseudotype entry inhibition, cell reporter. 1.2% of 300,000 active; calls by dose curve; tested in HEK293 cells; note: potency is the fitted concentration of half-maximal effect; % is set by controls: 0 for no effect and ±100 for the full control effect; nearly all actives have a fitted effect of over 50% in size
VACV Venus inh – qHTS for Stage-Specific Inhibitors of Vaccinia Orthopoxvirus: Venus Reporter Primary qHTS | Vaccinia virus Venus reporter expression, fluorescence | Potency, µM (top dose mostly 36.5 µM), inactives show at the highest dose activity change, negative = inhibition, most hits filed as inhibitors | 0.46% of 330,000 active | AID 720580, 2013; calls by dose curve; tested in A549 cells; note: potency is the fitted concentration of half-maximal effect; % is set by controls: 0 for no effect and ±100 for the full control effect; nearly all actives have a fitted effect of over 30% in size
Shiga inhibitor – A qHTS for Small Molecule Inhibitors of Shiga Toxin; Vero cells, Shiga toxin protein synthesis inhibition reporter; inhibition, % at 38.7 µM; 9.2% of 290,000 active; AID 2315, 2010; in the data active = inhibition mostly above about 28%, no sharp cut-off; inactive = mostly below about 43%; note: 0% is about no effect
Vaccinia mCherry – qHTS for Stage-Specific Inhibitors of Vaccinia Orthopoxvirus: mCherry Reporter Primary qHTS; Vaccinia virus mCherry reporter infection, fluorescence; Potency, µM (highest dose often 36.5 µM), inactives show at the highest dose activity change, negative = inhibition, hits mostly inhibitors; 0.63% of 310,000 active; AID 720579, 2013; calls by dose curve; tested in A549 cells; note: potency is the fitted concentration of half-maximal effect; % is set by controls: 0 for no effect and ±100 for the full control effect; nearly all actives have a fitted effect of over 35% in size
The depositor's hits bear a star; i = inactive; ? = inconclusive; nt = no result given; [ ] = remark or other dose. The full list was thinned out, with hits kept by preference.

SMILES | CHX counter | MARV entry inh | Lassa entry inh | VACV Venus inh | Shiga inhibitor | Vaccinia mCherry
O=C(N[C@@H]1c2ccccc2C2(CCN(C(=O)c3cc4ccccc4oc3=O)CC2)[C@H]1O)c1cccnc1 | nt | nt | nt | -7.7% | nt | -0.5%
Nc1c(Cl)cc(-c2csc(N3CCCC3c3nc4cc(Cl)c(N5CCCCC5)cc4n3CCOCCO)n2)cc1Cl (stereo not given) | nt | nt | nt | -21.9% | nt | -19.9%
O=C(Nc1ccc2nc(C3CC3)n(Cc3ccccc3)c(=O)c2c1)C1CC1 | 22.6* | nt | nt | nt | 31.4* | nt
CC(C)CC(=O)Nc1ccc2oc(-c3ccncc3)nc2c1 | 24.2* | 3.7% | 25.9% | -21.2% | 58.6* | nt
Cc1cc(Cl)c2oc(C(=O)N3CCN(C4CCS(=O)(=O)C4)CC3)c(C)c2c1 (stereo not given) | -1.0 | nt | nt | nt | -10.0 | nt
CN1/C(=C/C(=O)c2ccc(Cl)cc2)Sc2cc3c(cc21)OCO3 | 40.5* | ? | 16.0% | 0.8% | 67.6* | -9.7%
O=C(O)CN1C(=O)/C(=C\c2cc(Br)ccc2OCc2ccccc2F)SC1=S | 5.5 | nt | nt | nt | 0.5 | nt
Cc1cc(C)cc(NC(=O)c2cc(S(=O)(=O)N3CCOCC3)cn2C)c1 | nt | nt | -0.7%[46.1 µM] | -2.7% | nt | -10.6%
Cc1ccc(NC(=O)Nc2ccc3c(c2)nc(C)n3C)cc1 | 33.1* | 11.2µM* | ? | -23.5% | 53.8* | i
O=C(NC(=S)Nc1ccc(N2CCCCC2)c(Cl)c1)c1ccc2c(c1)OCCO2 | -4.4 | 1.41µM* | ? | ? | -1.9 | ?
COc1ccnc(CSC(N)=Nc2cccc(C(F)(F)F)c2)c1 | 24.6* | -13.1% | 2.9% | ? | 42.0 | ?
CCN(c1cc(C)cc(C)c1)S(=O)(=O)c1nnc(NC(=O)c2cccs2)s1 | nt | nt | ? | -8.8% | nt | -7.4%
CCOC(=O)c1c(C)[nH]c(C(=O)OCCOc2ccccc2C)c1C | 45.2* | nt | nt | nt | 60.8* | nt
Cc1ccc(C(=O)OCC(=O)NC2CCCC2)cc1 | 32.0* | nt | nt | nt | 74.7* | nt
COc1ccc(CNCCC(c2ccccc2)c2ccc(OC(C)C)cc2)cc1OC (stereo not given) | -10.1 | ? | 6.31µM* | -23.7% | -7.2 | ?
S=C(Nc1ccccc1)c1nc2ccccc2s1 | 56.5* | ? | 10.6% | -1.6% | 82.7* | -3.5%
O=C(Nc1ccc2ccccc2c1)c1ccccc1O | 23.5* | 2.51µM* | ? | ? | 36.1* | ?
COc1ccc2nc(N3CCCC3)c(C#N)cc2c1 | 16.3 | ? | ? | nt | 22.0 | nt
CC(=O)c1ccccc1-c1ccc2c(c1)CC(CNC(=O)Cc1c[nH]c3ccccc13)O2 (stereo not given) | nt | nt | nt | -7.7% | nt | -19.7%
O=C(Nc1ccc2ccccc2c1)c1ccccc1Cl | nt | nt | nt | -10.6% | nt | i
CCN(CC)CCNC(=O)c1sc2nc(C)cc(C)c2c1-n1cccc1 | nt | 19.6%[46.1 µM] | 3.7%[46.1 µM] | -0.2% | nt | -1.6%
COc1ccc(Cc2nc3ccc(C(=O)NCC4COCCO4)cc3o2)cc1OC (stereo not given) | 33.6* | nt | nt | nt | 9.8 | nt
CS(=O)(=O)N(Cc1ccccc1F)c1ccccc1 | -4.5 | -2.0%[46.1 µM] | -5.7% | -7.2% | -6.7 | -1.9%
CC1(C)C[C@@H]2C(=O)CCC3O[C@@]3(C)CCC21 (stereo not given in full) | nt | nt | nt | 0.0% | nt | i
O=C(CCc1ccc(O)cc1)c1c(O)cc(O)cc1O | 19.7* | ? | ? | -16.8% | 15.1 | -4.8%
SMILES | CHX counter | MARV entry inh | Lassa entry inh | VACV Venus inh | Shiga inhibitor | Vaccinia mCherry
O=C(NNC(=O)C12CC3CC(CC(C3)C1)C2)[C@@H]1C[C@H]1c1ccccc1 | 25.8* | -3.3%[46.1 µM] | ? | -24.8% | 45.6* | -22.1%
O=C(C1CCN(S(=O)(=O)N2CCOCC2)CC1)N1CCN(c2ccc(F)cc2)CC1 | -0.7 | -38.5%[46.1 µM] | 0.6%[46.1 µM] | -7.9% | -1.7 | -11.5%
Cc1cnc(C(=O)OCC(=O)c2ccccc2)cn1 | nt | -4.7%[46.1 µM] | 3.3% | -2.4% | nt | -23.9%
O=C(COC(=O)c1cccc(N2C(=O)C3CC=CCC3C2=O)c1)c1ccccc1 (stereo not given) | 26.9* | ? | -17.9% | -7.9% | 55.2* | -0.9%
CC(/C=C/c1ccccc1)=N\NC(=O)c1ccc2c(c1)OCCO2 | 50.1* | ? | ? | -20.9% | 47.7* | -8.7%
O=C(NC1CCCCCC1)c1ccco1 | 12.1* | nt | nt | nt | 10.3 | nt
O=C(CC(=O)NC1CCCCC1)N/N=C/c1ccccc1Cl | -1.3 | ? | 2.2% | -13.4% | -11.4 | i
O=C(NC1CCCN(C2Cc3ccccc3C2)C1)c1ccc(F)cc1Cl (stereo not given) | -2.9 | nt | nt | nt | -5.3 | nt
CCOc1cccc(/C=N/NC(=O)c2cc(-c3cccn3C)n[nH]2)c1O | 10.7 | ? | 22.4µM* | ? | 33.3 | ?
Cc1ccc(S(=O)(=O)NCc2ccc(C(=O)NCCN(Cc3ccccc3)C(C)C)cc2)cc1 | 4.1 | 11.2µM* | -29.1%[46.1 µM] | ? | -22.0 | -24.9%
CC(C)C(C(=O)NCc1ccccc1)N(CC1CCCO1)C(=O)CNS(=O)(=O)c1ccccc1 (stereo not given) | -4.9 | -17.9%[46.1 µM] | -4.6% | -4.2% | -8.2 | -14.1%
CC1(C)CCc2cc(-c3ccn(S(=O)(=O)c4ccccc4Cl)n3)ccc2O1 | 16.5* | 2.2%[14.2 µM] | -1.9% | -15.8% | 38.4 | -12.3%
O=C(CSCc1ccccc1)Nc1cccc(F)c1 | 38.1* | 21.8% | 29.9% | -8.0% | 76.6* | -19.7%
COc1ccc(CNc2oc(COc3ccccc3)nc2C#N)cc1 | 20.3* | 2.3% | ? | -18.8% | 40.2* | -21.5%
COc1ccc(CNC(=O)CSc2ncn[nH]2)cc1OC | 0.4 | ? | ? | -1.4% | -10.6 | i
O=C(Nc1ccccc1)c1ccc(-n2cnnn2)cc1 | 15.4* | nt | nt | nt | 23.2* | nt
Nc1cccc(Nc2ccccc2)c1 | 6.2 | 5.4%[46.1 µM] | 24.2%[46.1 µM] | -1.9% | 5.5 | -22.9%
O=C(COc1ccccc1)Nc1nc(-c2ccc(S(=O)(=O)N3CCOCC3)cc2)cs1 | -2.7 | ? | ? | -22.8% | -4.8 | -7.0%
COc1ccc(C=C2CCc3ccccc3C2=O)cc1 | nt | nt | nt | -13.3% | nt | -4.6%
COc1ccc(C/C(=N\OC(C)=O)c2ccc(OC)cc2)cc1 | 18.3* | 2.4%[46.1 µM] | -26.0%[46.1 µM] | -21.5% | 22.7 | -24.4%
Cc1cccc(-c2nnc(SCC(=O)N3CCCC3)o2)c1 | 19.1* | 7.0%[46.1 µM] | 26.1%[46.1 µM] | -20.7% | 92.5* | -11.1%
O=C(CSc1ncccn1)NCc1cccc(Cl)c1 | 42.0* | nt | nt | -6.5% | 95.0* | i
Cc1cc(=O)oc2cc(NC(=O)c3ccccc3OC(F)F)ccc12 | 30.0* | 4.8%[46.1 µM] | -12.9% | -6.5% | 115.0* | -10.9%
Cc1ccc(C(=O)CSc2ccc(-c3ccncc3)nn2)cc1 | 6.5 | 7.0%[46.1 µM] | 12.1% | -3.7% | 25.0 | -4.0%
